Test results from PubChem BioAssay.
Entries with a potency or affinity are not part of this list. Inconclusive results are not listed. Unmarked numbers belong to inactive results.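 How the source made its calls: active means falling signal with fitted half-maximal potency no higher than twice the top valid tested dose; inconclusive means poor fit quality, or flat fit spanning -70% to -30%; inactive means potency over limit, rising signal, or flat fit inside 30%.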

assay: fungal growth arrest, C. neoformans – Alamar Blue, cherry-picks, dose response (AID 686998); settings: Cryptococcus neoformans growth, 24 h; series mostly up to 35 µM; activity change, negative = inhibition: at the top concentration

SMILES | activity change, negative = inhibition
C[C@@H]1CN([C@@H](C)CO)C(=O)c2cccc(NS(C)(=O)=O)c2O[C@@H]1CN(C)C(=O)Nc1ccc2c(c1)OCO2 | 5%
CCCC#Cc1ccc2c(c1)O[C@H](CN(C)CCC)[C@H](C)CN([C@@H](C)CO)S2(=O)=O | -38.2%
CCC(=O)N(C)C[C@H]1Oc2cc(-c3ccccc3)ccc2S(=O)(=O)N([C@H](C)CO)C[C@H]1C | 27%
CO[C@H]1CN(C)C(=O)c2cc(NS(=O)(=O)CC(F)(F)F)ccc2OC[C@@H](C)N(Cc2cccnc2)C[C@@H]1C | 25.5%
CCCN1CCCC[C@H]1C(=O)Nc1c(C)cccc1C | -22.5%
COc1ccccc1C(=O)Nc1ccc2c(c1)C(=O)N(C)C[C@H](OC)[C@@H](C)CN(CC1CC1)[C@@H](C)CO2 | -24.2%
CC(C)NC(=O)Nc1ccc2c(c1)C(=O)N([C@@H](C)CO)C[C@H](C)[C@@H](CN(C)Cc1ccc3c(c1)OCO3)OCCCC[C@@H](C)O2 | 15.8%
C[C@@H]1CN([C@@H](C)CO)C(=O)c2c(c3ccccc3n2C)-c2ccccc2CO[C@@H]1CN(C)S(=O)(=O)c1ccc(Cl)cc1 | 34.2%
C[C@@H]1CN([C@@H](C)CO)C(=O)CCCn2nncc2CO[C@@H]1CN(C)Cc1cccc(C(F)(F)F)c1 | -1.76%
C[C@@H](NC(=O)C[C@@H]1CC[C@@H]2[C@H](COC[C@H](O)CN2Cc2cc(F)ccc2F)O1)c1ccccc1 | -36.1%
COc1cc(C(=O)Oc2ccccc2N)cc(OC)c1OC | 12.6%
COc1cccc(-c2cn(CC[C@@H]3CC[C@@H](NC(C)=O)[C@H](CO)O3)nn2)c1 | 20%
O=S(=O)(c1ccc(F)cc1)N1C[C@@H]2[C@H](c3ccccc31)[C@@H](CO)N2Cc1ccccc1Cl | -31.7%
COc1cccc(S(=O)(=O)Nc2ccc3c(c2)OC[C@H](C)NC[C@@H](C)[C@H](OC)CN(C)C3=O)c1 | -30.8%
CC(C)NC(=O)Nc1ccc2c(c1)CC(=O)N([C@@H](C)CO)C[C@@H](C)[C@@H](CN(C)Cc1ccc(Oc3ccccc3)cc1)O2 | -12.6%
C[C@@H]1CN([C@H](C)CO)C(=O)c2c(c3ccccc3n2C)-c2ccccc2CO[C@H]1CN(C)S(=O)(=O)c1ccc(Cl)cc1 | 44.6%
COc1cccc(S(=O)(=O)N2C[C@@H](O)COC[C@H]3O[C@H](CC(=O)Nc4ccccc4)CC[C@@H]32)c1 | -6.45%

SMILES | activity change, negative = inhibition
O=C1CCC(C(=O)Nc2cccc(C(F)(F)F)c2)N1 (stereo not drawn) | -37.4%
C[C@H]1CCCCO[C@H](CN(C)C(=O)Nc2ccc(F)cc2)[C@@H](C)CN([C@@H](C)CO)C(=O)c2cc(NS(=O)(=O)c3ccc(Cl)cc3)ccc2O1 | 48.5%
COc1ccc(C#Cc2ccc3c(c2)O[C@@H](CN(C)C(C)=O)[C@@H](C)CN([C@H](C)CO)S3(=O)=O)cc1 | -21%
CC(C)NC(=O)Nc1ccc2c(c1)CC(=O)N([C@H](C)CO)C[C@H](C)[C@H](CN(C)S(=O)(=O)c1ccc(Cl)cc1)O2 | 21.2%
C[C@H]1CN([C@@H](C)CO)S(=O)(=O)c2ccc(C#Cc3cccc(F)c3)cc2O[C@@H]1CN(C)C(=O)NC1CCCCC1 | -6.6%
O=C(Nc1ccccc1)N1CCCCN2[C@H](CO)[C@@H](c3ccc(C#CC4CC4)cc3)[C@@H]2C1 | -30.2%
O=C(C1CCOCC1)N1CC[C@@H]2[C@H]1c1cc(Br)ccc1N[C@@H]2CO | -15.3%
CC1CCCCN1C(=O)CSc1nc(C2CC2)nc2c1cnn2-c1ccccc1 (stereo not drawn) | -28.9%
Cc1cccc(C)c1NC(=O)C(CCc1ccccc1)N1CCC(c2ccccc2)CC1 (stereo not drawn) | 14.2%
C[C@@H]1CN([C@@H](C)CO)C(=O)Cc2cc(NC(=O)Nc3cccc4ccccc34)ccc2O[C@@H]1CN(C)S(=O)(=O)c1cccs1 | 60.9%
CNC(=O)CN(c1ccc(C)cc1)S(=O)(=O)c1ccccc1 | -32.8% [at 38 µM]
C[C@H](CO)N1C[C@H](C)[C@H](CN(C)Cc2ccccc2)Oc2cc(C#Cc3ccccn3)ccc2S1(=O)=O | 29.1%
COCCNC(=O)C[C@H]1C=C[C@@H](NS(=O)(=O)c2ccc(C)cc2)[C@H](CO)O1 | 26%
Cc1cccc(-c2ccc([C@@H]3[C@H]4CN(C(=O)c5ccc6c(c5)OCO6)CCCCN4[C@H]3CO)cc2)c1 | -47.3%
COc1ccc(N(CC(=O)NCCSCc2ccc(C)cc2)S(=O)(=O)c2ccccc2)cc1 | -34%
C[C@H](CO)N1C[C@H](C)[C@@H](CN(C)Cc2ccncc2)Oc2ccc(NC(=O)CCC(F)(F)F)cc2C1=O | 21.6%
